Source: PubChem BioAssay
GC-B act = GC-B (human) receptor activation; P20594; HEK293-GC-B cells, CNP EC30, cGMP TR-FRET; 0% at EC30 CNP, 100% saturating CNP; activation, % at 10 µM; hit rate 0.11% among 370,000; AID 1920062;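 active = activation at 10 µM reaching about 35% in either raw or pattern-adjusted values, limit read from the data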
Target sequence (P20594 whole entry, looked up): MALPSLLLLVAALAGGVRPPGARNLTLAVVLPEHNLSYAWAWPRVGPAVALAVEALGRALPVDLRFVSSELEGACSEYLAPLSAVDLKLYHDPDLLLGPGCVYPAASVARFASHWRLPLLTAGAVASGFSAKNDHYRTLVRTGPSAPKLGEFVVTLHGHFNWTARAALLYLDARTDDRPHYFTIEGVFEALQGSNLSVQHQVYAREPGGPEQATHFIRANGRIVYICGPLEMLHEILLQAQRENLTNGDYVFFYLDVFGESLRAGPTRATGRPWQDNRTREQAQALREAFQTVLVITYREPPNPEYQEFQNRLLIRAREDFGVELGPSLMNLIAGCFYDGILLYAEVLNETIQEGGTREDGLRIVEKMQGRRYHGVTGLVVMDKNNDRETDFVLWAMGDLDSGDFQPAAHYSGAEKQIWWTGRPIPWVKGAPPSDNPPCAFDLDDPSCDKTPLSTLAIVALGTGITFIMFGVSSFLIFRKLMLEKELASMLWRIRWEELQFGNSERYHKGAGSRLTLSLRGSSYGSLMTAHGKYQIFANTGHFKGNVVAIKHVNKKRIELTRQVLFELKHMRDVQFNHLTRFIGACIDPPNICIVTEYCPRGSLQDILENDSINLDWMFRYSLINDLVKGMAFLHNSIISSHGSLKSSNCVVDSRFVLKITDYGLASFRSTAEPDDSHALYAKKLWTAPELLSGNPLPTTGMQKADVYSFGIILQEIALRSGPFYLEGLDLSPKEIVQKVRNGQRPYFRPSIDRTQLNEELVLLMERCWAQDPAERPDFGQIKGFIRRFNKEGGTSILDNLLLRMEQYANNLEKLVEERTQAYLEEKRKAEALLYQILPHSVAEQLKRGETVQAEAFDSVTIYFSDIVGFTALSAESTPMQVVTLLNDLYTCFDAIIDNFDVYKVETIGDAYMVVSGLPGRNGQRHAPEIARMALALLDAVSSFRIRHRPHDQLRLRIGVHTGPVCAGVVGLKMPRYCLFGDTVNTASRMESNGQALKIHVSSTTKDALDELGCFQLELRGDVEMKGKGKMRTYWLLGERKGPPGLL
PLCb3 inh = blocks human PLC-beta3 enzyme activity | Q01970 | hit rate 0.18% among 370,000 | inhibition, % at 12.2 µM | Purified PLC-beta3, fluorogenic substrate, fluorescence; in the data active = inhibition above about 11%;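 also: 0% = median of compound wells on plate and 100% = full blocker control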
GC-A act = GC-A (human) enzyme activation. P16066. HEK293 GC-A cells, cGMP TR-FRET, EC30 ANP; 0% at EC30 ANP, 100% saturating ANP. activation, % at 10 µM. hit rate 0.14% among 370,000. AID 1671463; in the data active = activation above about 40%
PLCg1 inh = inhibitors of human phospholipase C gamma1; P19174; purified PLC-gamma1, fluorogenic substrate, fluorescence; inhibition, % at 12.2 µM; hit rate 0.84% among 370,000
PLCgamma1 ctr = PLC-gamma1 inhibition, counter-screen for PLC-beta3 hits | shares compounds with PLCg1 inh | purified PLC-gamma1, fluorogenic substrate, fluorescence | inhibition, % at 12.3 µM | hit rate 3.1% among 3,300
PLCb3 confirm = confirmation of human PLC-beta3 inhibitors. shares compounds with PLCg1 inh. purified PLC-beta3, fluorogenic substrate fluorescence. inhibition, % at 12.3 µM. hit rate 1% among 3,300. AID 743261; in the data active = inhibition above about 11%
Starred values were filed as active, the others as inactive; . = not tested or not shown. Only some compounds are listed: those with a hit (about 1.2% of all), similar ones and a draw of the others. Rule as the data show it, unless noted: active = inhibition above about 9.5%; inactive = the rest.

SMILES | GC-B act | PLCb3 inh | GC-A act | PLCg1 inh | PLCgamma1 ctr | PLCb3 confirm
O=C(CCc1nc(-c2ccccc2F)no1)NCCN1CCOCC1 | 1 | 14* | 3 | 4 | -14 | 3
CCOc1ccc(/C=C2\CCC(C3CCCC3)C2=O)cc1 (stereo not drawn) | 4 | -6 | 7 | 9.9* | -8 | -5
COc1ccccc1NC(=O)C(=N\O)/C(C)=N/O | 0 | 4 | 1 | 11* | -6 | 0
CCNC(=O)C1(C)CCN(C(=O)c2cccnc2SC)C1 (stereo not drawn) | -2 | 3 | 3 | 2 | . | .
CNC(=S)N/N=C(\C)c1ccc2c(c1)OCO2 | 6 | -6 | 0 | 0 | . | .
COc1ccc(S[C@]2(C(=O)N3CCOCC3)CC(=O)N(c3ccc(OC)cc3)[C@@H]2c2ccc(OC)cc2)cc1 | -7 | 2 | -7 | 9.7* | -5 | 0
O=C(Cn1nnc(-c2ccccc2NC(=O)C2CC2)n1)NC1CCCCC1 | -8 | 3 | 1 | 11* | -7 | -4
Cc1cc(C)nc(SCCC(=O)Nc2ccc(F)cc2)n1 | -3 | -7 | 4 | -1 | . | .
Cc1ccc(COc2coc(CN3CCN(C(=O)c4ccco4)CC3)cc2=O)cc1 | 5 | -3 | -2 | 1 | . | .
Clc1ccc(CNCC2CCCO2)c(Cl)c1 (stereo not drawn) | 2 | -1 | -1 | 10* | 0 | 2
O=[N+]([O-])c1cc([N+](=O)[O-])c(Oc2cccnc2Br)cc1NN1CCCCC1 | 18 | 10 | 5 | 11* | 5 | 5
CCCOc1ccc(-c2cc3onc(-c4ccccc4)c3c(=O)n2C)cc1 | -2 | 1 | -1 | 0 | . | .
CCC(=O)N1CCCC1(C)C(=O)Nc1ccc2scnc2c1 (stereo not drawn) | 2 | 8 | 3 | 12* | -2 | -14
CC(C)CCNC(=O)CN(Cc1ccccc1)C(=O)CCC(=O)Nc1nccs1 | 0 | -10 | 2 | 0 | . | .
O=C(CNC(=O)c1cnccn1)Nc1ccc(F)c(F)c1F | 3 | 5 | 2 | 11* | -3 | 2
O=S(=O)(/N=C(/Nc1ccccc1)C(F)(F)F)c1ccccc1 | 1 | 5 | 1 | 9.6* | -5 | 0
Cc1cc(C)c2c(c1)/C(=N/NS(=O)(=O)c1ccccc1)CCC2 | 6 | 11* | -2 | 0 | 3 | -1
CCCCNC(=O)C1CC(=O)N(C2CCCC2)C1 (stereo not drawn) | 5 | 0 | 0 | 12* | -5 | -3
CC1=C(C(=O)OCc2ccccc2)C(c2ccccc2OS(=O)(=O)c2ccc([N+](=O)[O-])cc2)NC(=O)N1CCCC(=O)O (stereo not drawn) | -4 | 2 | -3 | -1 | . | .
COC1CCCCC1Nc1cc(C)ccc1C (stereo not drawn) | -3 | 4 | 0 | 9.5* | -1 | -1
N/C(=N\OC(=O)c1ccccc1Cl)c1ccncc1 | 0 | -2 | 7 | 10* | -2 | -3
O=C(C1CCN(c2ncnc3c2sc2cccc(F)c23)CC1)N1CCN(Cc2ccc(F)cc2)CC1 | 0 | -61 | 7 | -40 | . | .
Cc1ccc(CC(=S)N2CCOCC2)cc1 | -2 | 3 | 5 | 4 | . | .
O=C(c1cccc([N+](=O)[O-])c1)N1CCN(c2ccc(Cl)cc2)CC1 | 7 | 2 | -3 | 11* | 2 | -1
CC1(C)Cc2nc(Cl)c(C(N)=O)cc2CO1 | 4 | -1 | -3 | 10* | -3 | 1
SMILES | GC-B act | PLCb3 inh | GC-A act | PLCg1 inh | PLCgamma1 ctr | PLCb3 confirm
COc1cccc(COCCN2CCN(S(=O)(=O)c3ccc(C)cc3)CCC2=O)c1 | 1 | 10 | 0 | 12* | -7 | -4
CCOC(=O)C1=C(C)N(CCCC(=O)O)C(=O)NC1c1ccccc1OS(=O)(=O)c1ccc([N+](=O)[O-])cc1 (stereo not drawn) | 1 | 8 | -1 | 12* | 7 | 0
O=C(OC1CCOC1=O)C1CCN(S(=O)(=O)c2ccccc2)CC1 (stereo not drawn) | 4 | -3 | 2 | 0 | . | .
Cc1ccccc1NC(=O)CN1CCc2ccccc2C1 | 2 | -1 | 4 | -1 | . | .
CCOC(=O)c1csc(NNC=O)n1 | 4 | 11* | 0 | 1 | -6 | -1
COCCNC(=O)C1CC(=O)N(C2CCCC2)C1 (stereo not drawn) | -1 | 5 | -1 | -1 | . | .
COc1ccccc1C(=O)Nc1ccc(C)cc1C(=O)c1ccccc1 | -2 | 4 | 2 | 9.7* | 0 | -1
Cc1ccc(NC(=O)CSc2nnc(C)n2C2CC2)cc1S(=O)(=O)N1CCOCC1 | 3 | -9 | 1 | 4 | . | .
CCc1ccccc1NS(=O)(=O)c1c(C(=O)N2CCCCCC2)c(C)n(C)c1C | -1 | -4 | 1 | -1 | . | .
C=C(C)[C@@H]1CCC2(C(=O)O)CC[C@]3(C)[C@H](CC[C@@H]4[C@@]5(C)CCC(=O)C(C)(C)[C@@H]5CC[C@]43C)[C@@H]12 (stereo partly drawn) | 1 | 1 | -2 | 2 | . | .
COc1ccc(N2CCN(C(=O)CNC(=O)Cc3ccccc3)CC2)cc1 | -1 | -12 | 3 | 10* | -5 | -2
CCOC(=O)C1CCCN(C(=O)C2CCC(CNS(=O)(=O)c3ccc(NC(C)=O)cc3)CC2)C1 (stereo not drawn) | -4 | 4 | -1 | 3 | . | .
Cn1c(SC/C=C/c2ccccc2)nnc1-c1cccnc1 | -1 | 9 | 2 | 12* | 1 | 1
COCCNC(=S)N1C[C@H]2CON(C)[C@H]2C[C@H]1c1ccccc1Br | 4 | 6 | 1 | 9.7* | -2 | 1
COc1ccc(Cl)cc1NC(=O)CSc1nnc(C)c(=O)n1N | 7 | 0 | 0 | 1 | . | .
Cc1ccc2nc(SC(C(=O)Nc3ccc(F)cc3)c3ccccc3)[nH]c2c1 (stereo not drawn) | 0 | 6 | -2 | 13* | -2 | -8
COc1ccc(-c2nnc(SCC(=O)Nc3ccccc3)n2C)cc1 | -7 | 2 | -12 | 13* | -7 | -3
CCOC(=O)c1c(CC(C)C)csc1NC(=O)C(C)C | -2 | 2 | 0 | 3 | . | .
CCc1nc2ccc(C(=O)N3CCCC(C(N)=O)C3)cn2c1N(C)Cc1ccc(OC)cc1 (stereo not drawn) | -1 | 0 | 1 | 10* | -8 | -4
COC(=O)c1cc(-c2ccc(OC)cc2)n[nH]1 | 0 | -2 | -4 | -2 | . | .
Cc1cccc(OCC(=O)N(C)CCc2ccccn2)c1 | 4 | 11* | -2 | 8 | -4 | 1
CCOC(=O)c1sc(NC(=O)CC)nc1C | -4 | 5 | -2 | 3 | . | .
COc1cccc(C(=O)NCCN2CCOCC2)c1 | 5 | 1 | 3 | 2 | . | .
Cc1ccc(S(=O)(=O)N/N=C/c2c(F)cccc2Cl)cc1 | 2 | 2 | -4 | 11* | -8 | -8
